Results taken from ChEMBL document CHEMBL1157539, “Thousands of chemical starting points for antimalarial lead identification” (Nature, 2010).
“And” between values parts separate entries of the source, which are not always exact repeats. Identical values can stand only once.

What was measured:
Type in all cases: functional
Plasmodium falciparum [1] = assay: GSK_TCMDC: Inhibition of Plasmodium falciparum 3D7 in whole red blood cells, using parasite LDH activity as an index of growth. Test compounds present at 2uM
Plasmodium falciparum [2] = assay: GSK_TCMDC: Inhibition of Plasmodium falciparum Dd2 in whole red blood cells, using parasite LDH activity as an index of growth. Test compounds present at 2uM
HepG2 = assay: GSK_TCMDC: Percent inhibition of human HepG2 cell line. Test compounds present at 10uM.

SMILES	Inhibition (Plasmodium falciparum [1])	Inhibition (Plasmodium falciparum [2])	Inhibition (HepG2) [%]
CN(C)S(=O)(=O)n1ncc2c3c(N)nc(N)nc3ccc21.Cl	96%	0%	
CCCCNCCOc1ccc(-c2nc(-c3ccccc3)c(-c3ccccc3)[nH]2)cc1	100%	34%	
CCN(Cc1cccc2ccccc12)c1ccc2nc(N)nc(N)c2c1.Cl	100%	100%	
CC(=NNC(S)=NCc1ccco1)c1ccccn1	99%	100%	
COc1cccc2c(O)c(CNC3CCCCC3)ccc12.Cl	100%	98%	
CCCOc1cc2c(cc1OCCC)C(C=Cc1ccc(Cl)cc1Cl)=NC(C)C2.Cl (centres undefined)	90%	75%	
Cc1nc(C)c(-c2ccc(Sc3ccc(Cl)cc3)cc2)c(O)c1Br	98%	97%	
Cc1nc(C)c(-c2ccc(Oc3ccc(Cl)c(Cl)c3)cc2)c(O)c1Br	97%	96%	
COc1cc(Cc2cnc(N)nc2N)cc(OCCCCc2ccc([N+](=O)[O-])cc2)c1OC	88%	4%	
CC(C)c1ccc2c(c1)C(=O)c1ccc(C(=O)O)cc1S2(=O)=O	93%	83%	
COc1ccc(C2c3ccccc3-c3nc(N)nc(N)c3C2C)cc1 (centres undefined)	97%	0%	
N=C(N)NC(=O)Nc1cc(F)c(Cl)c(Cl)c1	100%	100%	
Nc1nc(N)c(-c2ccccc2)c(=O)[nH]1	83%	0%	
Nc1nc(N)c2c(ccc3c2ccn3Cc2cccc(F)c2)n1	100%	99%	
Cc1[nH]c(C)c(-c2ccc(Oc3ccc(Cl)cc3)cc2)c(=O)c1C	96%	95%	
Cc1nc(C)c(-c2ccc(Oc3cc(Cl)cc(Cl)c3)cc2)c(O)c1Cl	96%	96%	
COc1cc(Cc2cnc(N)nc2N)cc(OCCCC(=O)O)c1OC	84%	0%	
Cc1[nH]c(C)c(-c2ccc(Oc3ccc(F)cc3)cc2)c(=O)c1Br	100%	98%	
CCCCSc1ccc(CNCCCCCCNCc2ccc(SCCCC)c3ccccc23)c2ccccc12.CS(=O)(=O)O	94%	48%	
CCC(=C(CC)c1ccc(O)c(CNC2CCCCC2)c1)c1ccc(O)c(CNC2CCCCC2)c1.Cl	100%	100%	
COc1ccc2nc3cc(Cl)ccc3c(Nc3ccc(Oc4ccc(Nc5c6ccc(Cl)cc6nc6ccc(OC)cc56)cc4)cc3)c2c1.Cl	86%	93%	

SMILES	Inhibition (Plasmodium falciparum [1])	Inhibition (Plasmodium falciparum [2])	Inhibition (HepG2) [%]
Nc1nc(N)c2c(Oc3cccc(Cl)c3)cccc2n1	97%	7%	
CCCc1ccc(Cc2cnc3nc(N)nc(N)c3c2C)cc1	98%	0%	
Cc1nc(C)c(-c2ccc(Oc3ccc([S+](C)[O-])cc3)cc2)c(O)c1Br (centres undefined)	91%	64%	
CCCCCCCN(Cc1ccc(OC(C)(C)C(=O)OCC)cc1)C(=O)Cc1ccc(F)cc1F	93%	95%	
CC1CCN(Cc2c(O)ccc3c(CN4CCC(C)CC4)c(O)ccc23)CC1.Cl	100%	86%	
Cc1[nH]c(C)c(-c2ccc(Oc3ccc(C(F)(F)F)cc3)cc2)c(=O)c1Br	97%	97%	
Nc1nc(N)c2c(Sc3ccc(F)cc3)cccc2n1	88%	0%	
O=C(NCCCCN1CCN(c2nsc3ccccc23)CC1)c1ccccc1C(=O)NCCCCN1CCN(c2nsc3ccccc23)CC1	100%	22%	
Nc1nc(N)c2c(ccc3c2ccn3Cc2ccc3c(c2)OCO3)n1	100%	95%	
CCCCCCCCCC(=O)NCC1CC(Br)=NO1 (centres undefined)	87%	42%	
CCCCC#Cc1cnc2nc(N)[nH]c(=O)c2n1	89%	2%	
Cc1nc(C)c(-c2ccc(Oc3ccc(Cl)cc3)cc2)c(O)c1I	88%	49%	
Cn1c(N)cc(-c2cccc(I)c2)c2c(=O)nc(N)nc1-2	89%	75%	
CCCCCCn1ccc2c3c(N)nc(N)nc3ccc21	99%	91%	
Cl.Nc1nc(N)c2c3c(ccc2n1)NCCC3	97%	0%	
COc1ccc2ncc(F)c(C(O)CN3CCC(NCc4ccc5c(n4)NC(=O)CO5)CC3)c2c1.Cl (centres undefined)	99% and 100%	51% and 88%	
CC(C)c1ccc(Cn2cc(-c3ccncc3)c3cc(OCc4ccccc4)ccc32)cc1.Cl	99%	88%	
Cl.c1ccc(CN2CCN(CCCCNc3c4ccccc4nc4ccccc34)CC2)cc1	100%	100%	
Cc1nc(N)nc(N)c1-c1ccc(Br)c(Br)c1	94%	1%	
CCCCc1nc2nc(N)nc(N)c2cc1CCC	97%	0%	
CCNC(=O)CCc1cccc(Br)c1	89%	54%	

SMILES	Inhibition (Plasmodium falciparum [1])	Inhibition (Plasmodium falciparum [2])	Inhibition (HepG2) [%]
Cc1ccc(Cc2cccc3nc(N)nc(N)c23)cc1	92%	0%	
Cl.c1ccc2c(CNCCCN3CCN(CCCNCc4c5ccccc5cc5ccccc45)CC3)c3ccccc3cc2c1	100%	100%	
COc1cc(CCNC(=O)Cc2ccc3ccccc3c2)ccc1OCc1ccccc1	93%	61%	
Cc1cc2c3c(N)nc(N)nc3ccc2n1C	95%	0%	
CCN(CC)CCCC(C)Nc1ccnc2cc(C#N)ccc12 (centres undefined)	100%	80%	
CCOC(=O)c1nc2ccc(SC3CCCCC3)cn2c1Br	86%	3%	
COc1cc(Cc2cnc(N)nc2N)cc(OCCCCCCC(=O)O)c1OC	90%	2%	
COc1ccc2c(c1CCNCCCCNCCc1c(OC)ccc3c1CCCC3)CCCC2.CS(=O)(=O)O	100%	25%	
C=CCn1ccc2c3c(N)nc(N)nc3ccc21	89%	91%	
CCN1C(=O)C(=NN=C(S)N2CCCC2)c2ccccc21	91%	9%	
Nc1nnc(-c2ccc(Cl)c(Br)c2)c(N)n1	86%	0%	
CCN(C)C(=O)n1ncc2c3c(N)nc(N)nc3ccc21	95%	0%	
CC/N=C(/NCCCCCCN/C(=N/CC)NCc1ccccc1)NCc1ccccc1.I	96%	95%	
Cc1ccccc1OCCCc1c(C)nc(N)nc1N	97%	1%	
CCOC(=O)c1c(-c2ccccc2)c(C(=O)OCC)n2ccccc12	93%	70%	
CC(C)n1c(C(C)(C)C)cc2c3c(N)nc(N)nc3ccc21	100%	99%	
CN1CCN(c2ccc3[nH]c(-c4ccc5[nH]c(-c6ccc([N+](=O)[O-])c(N)c6)nc5c4)nc3c2)CC1	100%	100%	
N=C(NCC1CC1c1ccccc1)c1cccc(C(=N)NCC2CC2c2ccccc2)n1 (centres undefined)	95%	0%	
CCCCOc1c(CCNCCCCNCCc2cc(OC)c3ccccc3c2OCCCC)cc(OC)c2ccccc12.CS(=O)(=O)O	91%	47%	
CC(=NNc1nc2ccccc2s1)c1ccccn1.Cl	88%	47%	
CC(C)(C)c1ccc(Cc2cccc3nc(N)nc(N)c23)cc1	100%	51%	

SMILES	Inhibition (Plasmodium falciparum [1])	Inhibition (Plasmodium falciparum [2])	Inhibition (HepG2) [%]
Cl.Nc1nc(N)c2c(ccc3nn(Cc4ccccc4)cc32)n1	97%	88%	
O=C(Nc1cccc(-c2cccc(-c3nc4ccccc4[nH]3)c2)c1)NC1CC1c1ccccc1 (centres undefined)	90% and 87%	22% and 27%	
Cc1cc(O)c(-c2ccc(S(=O)(=O)c3ccc(Cl)cc3)cc2)c(C)n1	92%	80%	
CCC1=C(CC2NCCc3cc(OC)c(OC)cc32)CC2c3cc(OC)c(OC)cc3CCN2C1 (centres undefined) [DIHYDROEMETINE]	100%	100%	
COc1ccc2c(CNCCCCCCNCc3c(OC)ccc4cc(OC)ccc34)c(OC)ccc2c1.CS(=O)(=O)O	100%	79%	
Cl.Clc1ccc(CNCCCCCCCNCc2ccc(Cl)c(Cl)c2)cc1Cl	99%	49%	
CCCCNCc1cc(Cl)c2ccccc2c1O.Cl	100%	100%	
CC(C)C(=O)Nc1c(F)cc(F)cc1CCc1ccc(O)cc1	90%	91%	
Cc1[nH]c(C)c(-c2ccc(Oc3cccc(C(F)(F)F)c3)cc2)c(=O)c1Br	99%	97%	
Cl.N=C(N)c1ccc(OCCCCCOc2ccc(C(=N)N)cc2)cc1 [PENTAMIDINE HYDROCHLORIDE]	99%	98%	
CCC(C(C)C)n1ccc2c3c(N)nc(N)nc3ccc21 (centres undefined)	95%	95%	
CCCc1cc(OC)c(CC2c3cc(O)c(Cl)cc3C(c3ccccc3)CN2C)cc1OC.Cl (centres undefined)	100%	100%	
COc1ccc2c(OC)cccc2c1CNCCCCCCNCc1c(OC)ccc2c(OC)cccc12.CS(=O)(=O)O	92%	28%	
CC(CO)(CO)NCc1cc2ccc3ccsc3c2c2ccccc12.CS(=O)(=O)O	96%	98%	
COc1cc(Cc2cnc(N)nc2N)cc(OCCCCNS(=O)(=O)C(F)(F)F)c1OC	84%	0%	
COc1ccc2c(c1CNCCCCCCNCc1c(OC)ccc3c1CCCC3)CCCC2	94%	7%	
COc1ccc(NC(=O)CCNc2cc(C)nc(Nc3ccccc3)n2)cc1.O=C(O)C(F)(F)F	92%	15%	0
CN1CCN(Cc2cc(NC(=O)c3ccc(-c4ccc(Cl)cc4Cl)cc3)ccc2-c2ccccc2)CC1	95%	21%	52
